Compound activity deposited in PubChem by The Scripps Research Institute Molecular Screening Center.
MITF inh: blocks human microphthalmia-associated transcription factor. O75030. AlphaScreen MITF homodimerization, bead proximity signal. inhibition, % at 2.6 µM. 0.91% of 650,000 active. AID 1259374; in the data active = inhibition above about 50%;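 note: 0% = vehicle wells with protein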
GPR151 ag: activators of human GPR151; 1% of 650,000 active; AID 1508602; activation, % at 11.2 µM; PathHunter beta-arrestin GPR151 cells, luminescence; Q8TDV0; in the data active = activation above about 4.9%;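 note: 0% = median of compound wells and 100% = cells with positive control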
TEAD-YAP block: TEAD-YAP interaction inhibition; HEK-TIYL cells, TEAD-Gal4/YAP UAS-luciferase luminescence; inhibition, % at 9.12 µM; 1.4% of 640,000 active; in the data active = inhibition above about 32%;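 note: 0% = median of test compound wells and 100% = reference inhibitor wells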
FBW7 act: activators of human E3 ligase FBW7 | Q969H0 | AlphaScreen FBW7–phospho-cyclin E peptide binding, activator screen | normalized activity (activation), % at 26.1 µM | 0.13% of 650,000 active | AID 1259310; in the data active = normalized activity above about 1.9%;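 note: purified mutant Fbw7 with reduced substrate affinity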
GPR151 confirm: human GPR151 activation, confirmation screen; activation, % at 11.2 µM; shares compounds with GPR151 ag; AID 1508609; 6,700 tested, under 10 active; GPR151 PathHunter beta-arrestin cells, luminescence, 90 min; % of EA-reagent control over plate median;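 active = mean percent activation across replicates above the confirmation screen cutoff of 4.91%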
GPR119 counter: counter-screen for GPR151 activators: effect on human GPR119; shares compounds with GPR151 ag; GPR119 PathHunter beta-arrestin cells, luminescence, 90 min; 0 = compound-well median, 100 = enzyme-acceptor control; activation, % at 11.2 µM; 0.3% of 6,700 active;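 active = mean percent activation in the counterscreen above 29.09%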;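 note: counterscreen on off-target GPR119 to flag nonselective hits from the GPR151 activator screen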
Target sequence (Q8TDV5 whole entry, looked up): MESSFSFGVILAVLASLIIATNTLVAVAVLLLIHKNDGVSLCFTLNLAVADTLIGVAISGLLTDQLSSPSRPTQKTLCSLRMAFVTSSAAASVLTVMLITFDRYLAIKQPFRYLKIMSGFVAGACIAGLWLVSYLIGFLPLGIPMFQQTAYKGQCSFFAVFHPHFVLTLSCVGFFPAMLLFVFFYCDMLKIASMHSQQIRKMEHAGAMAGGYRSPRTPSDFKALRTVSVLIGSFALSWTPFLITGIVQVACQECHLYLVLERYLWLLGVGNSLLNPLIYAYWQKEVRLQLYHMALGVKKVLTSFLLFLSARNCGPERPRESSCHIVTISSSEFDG
Starred values were filed as active, the others as inactive; x = not tested or not shown; ! = a repeat was not active. In the library only some 3.5% were active in any assay of this set; here they are far more common.

SMILES	MITF inh	GPR151 ag	TEAD-YAP block	FBW7 act	GPR151 confirm	GPR119 counter
Cc1ccc(C(=O)NN=C2CCC(C)CC2)cc1 (stereo not given)	10	8.1*	-17	0	2	-9
CN(Cc1ccccc1)C(=O)CCC1CCN(C(=O)C(=O)c2ccccc2)CC1	-7	5.2*	-19	0	-1	2
Cc1ccc(CNC(=O)C(=O)NCc2ccc(Cl)cc2)cc1	11	0	3	0	x	x
O=C(NCc1ccc(Cl)cc1Cl)c1ccccn1	2	7.8*	2	0	0	3
COc1ccc(CN2CCN(Cc3ccc(OC)c(OC)c3OC)CC2)c(OC)c1	41	11*	2	0	-1	8
Cc1ccc(OCc2ccc(C(=O)NNC(=S)NCC3CCCO3)o2)c([N+](=O)[O-])c1 (stereo not given)	20	5.8*	3	0	1	-1
COc1ccc(/C=C(\C#N)C(=O)NCc2cccnc2)cc1OC	-2	6.0*	-9	0	0	7
CN(Cc1cnccn1)Cc1nc(-c2cccc(Cl)c2)no1	-7	-1	-21	0	x	x
CC1Cc2nc(SCC(=O)Nc3cccc(F)c3)n(Cc3ccccc3)c(=O)c2S1 (stereo not given)	12	-1	-46	0	x	x
Nc1nonc1-c1nc2ccccc2n1CC(=O)Nc1ccccc1-c1ccccc1	7	2	-11	0	x	x
CCC(CC)NC(=O)c1ccc(C)c([N+](=O)[O-])c1	1	5.2*	-1	0	1	0
CCOC(=O)c1c(NC(=O)COc2c(F)c(F)cc(F)c2F)sc2c1CCCC2	13	5.0*	8	1	1	9
COCCNC(=O)/C(C#N)=C/c1c(Oc2cccc(C)c2)nc2c(C)cccn2c1=O	0	6.1*	4	0	1	1
Cc1cccc(N(C)C(=O)CCS(=O)(=O)c2ccc3c(c2)OCC(=O)N3)c1	2	1	3	0	x	x
CC1CCCC(C)N1c1nnc(NC(=O)c2csc3c2CCCC3)s1 (stereo not given)	-10	5.8*	-15	0	-1	8
CCN(CC)CCCNC(=O)C1CCCN(c2nc3ccccc3n2C)C1 (stereo not given)	16	-1	0	1	x	x
Cc1ccc(S(=O)(=O)N(C)CC(=O)OCc2cc([N+](=O)[O-])cc3c2OCOC3)cc1	4	8.1*	8	0	0	-2
Cc1nc2ccc(Nc3nccc(-c4cncc(N5CCOCC5)c4)n3)cc2o1	20	1	28	1	x	x
COc1ccc(-n2c(C)c(C(=O)O)c3cc(OC)c4ccccc4c32)cc1	3	4.9*	16	0	0	5
CN1C(=O)OC2(C)CCc3ccccc3C12C (stereo not given)	-10	5.0*	5	0	0	8
Cc1cc([N+](=O)[O-])ccc1NC(=O)/C(C#N)=C/c1c[nH]c2ccccc12	17	0	1	0	x	x
COc1ccc(S(=O)(=O)Nc2ccc3c(c2)OCCO3)cc1Br	-3	0	0	0	x	x
Cc1ccc(S(=O)(=O)/N=C(\CN2CCCCC2)N2CCCCC2)cc1	5	5.4*	2	0	0	-6
O=C(Nc1ccc2c3c(cccc13)CC2)c1ccc(-c2ccc(Cl)cc2)o1	14	5.1*	-6	0	-1	-4
CC(=O)Nc1nc2ccc(S(=O)(=O)N3CCCCC3)cc2s1	-19	-2	-7	0	x	x
SMILES	MITF inh	GPR151 ag	TEAD-YAP block	FBW7 act	GPR151 confirm	GPR119 counter
Cc1cncc2cccc(NC3CCN(C(=O)[C@H](C)O)CC3)c12	11	0	5	-1	x	x
Cc1ccc(NC(=O)/C(=C/c2cccc([N+](=O)[O-])c2)NC(=O)c2cccs2)c(Br)c1	16	6.9*	4	0	5.5*	-4
Cn1cc(CC(=O)NCCN2CCN(Cc3ccccc3)CC2)c2ccccc21	-13	5.2*	4	0	-1	-9
CC(C)CNC(=O)CCNS(=O)(=O)c1ccc(Cl)cc1	1	-2	10	0	x	x
CCCc1nc(C(C)(C)O)c(C(=O)OCc2oc(=O)oc2C)n1Cc1ccc(-c2ccccc2-c2nn[nH]n2)cc1	-9	11*!	-1	0	0	1
CC1(C)Cc2ccccc2/C(=C/C(=O)C(=O)NCc2ccccc2)N1	-21	6.6*	2	0	0	0
N#C/C(=C/c1ccccc1)c1nc(-c2cccs2)cs1	16	0	-52	1	x	x
Cc1noc(C)c1COC(=O)c1cccc(S(=O)(=O)N2CC3(C)CC2CC(C)(C)C3)c1 (stereo not given)	1	2	11	0	x	x
O=C(c1cc(-c2cccs2)[nH]n1)N1CCN(c2ccccc2F)CC1	-12	0	-10	0	x	x
CCc1cccc2sc(N3CCN(C(=O)c4ccc(F)cc4)CC3)nc12	9	-1	-8	0	x	x
CC1(C)OC(=O)C(=CNC(CC(=O)O)C(=O)O)C(=O)O1 (stereo not given)	-7	2	4	0	x	x
COc1ccc(CC(=O)Nc2ccc(N(C)C)c3ccccc23)cc1	16	5.6*	-1	0	1	-3
CCOC(=O)CCC(=O)Nc1cccc(Cl)c1Cl	5	6.9*	4	0	0	-4
COc1ccc(N2CCN(C3CC(=O)NC3=O)CC2)cc1 (stereo not given)	19	6.3*	12	0	2	11
CCOC(=O)c1cc(C(=O)NNC(=O)c2ccc(OC)c(OC)c2)c(C)nc1C	-10	3	-2	0	x	x
Clc1ccc2nc(-c3ccc(Br)cc3)cn2c1	-13	0	-78	0	x	x
NC(=O)C1CCN(Cc2cccc(Cl)c2)CC1	40	5.1*	7	0	1	6
O=C(Nc1ccc(-c2cscn2)cc1)C1CCCN(C(=O)CN2CCCC2=O)C1 (stereo not given)	3	0	-8	0	x	x
Cc1ccc2nc(C)c3c(c2c1)OC(CBr)C3 (stereo not given)	-7	1	11	0	x	x
CN1C(=O)CC(c2cn(Cc3ccccc3)c3ccccc23)C1=O (stereo not given)	-2	2	-7	0	x	x
CC1(C)CC(=O)c2sc(NC(=O)COc3ccc(Cl)cc3)nc2C1	4	6.4*	8	0	0	3
O=C(CSc1nc2ccsc2c(=O)n1CCc1ccc(Cl)cc1)Nc1nccs1	-2	-1	-1	0	x	x
Cc1ccc(-c2csc3nc4c5ccccc5c(NCCOCCO)nn4c(=O)c23)cc1	7	8.4*	0	1	1	2
CCOc1ccc(CN2CCN(Cc3ccccc3OC)CC2)cc1	44	1	9	0	x	x
O=C(Cn1ncc2ccccc21)Nc1ccccc1Br	16	-2	-4	1	x	x
COc1ccc(Nc2oc(-c3ccc(F)cc3)nc2C#N)cc1	-14	1	-58	0	x	x
CNC(=O)c1ccccc1Nc1cc(Nc2cccnc2)ncc1C(F)(F)F	5	-1	14	0	x	x
